Shown is part of a subset that was picked to be rich in hits.
Pf Dd2 inh: Plasmodium falciparum Dd2 growth inhibition. P. falciparum Dd2 growth, SYBR Green, 72 h. Potency, µM (titrated, usually from 28.9 µM), hits mostly inhibitors. hit rate 4.3% among 120,000; active = well fitted inhibition curve with a large enough effect; note: nearly all actives have a fitted effect of over 65% in size
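Readout: SYBR Green fluorescence, 485 nm excitation, 535 nm emission, after ~16 h lysis at 37C. Before that, Dd2-infected red cells (2.5% hematocrit) grew 72 h with compound, 29 uM top final concentration.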
Numbers stand for hits; 0 = inactive; [ ] = dose if it differs, or a comment.

SMILES	Pf Dd2 inh
CCN1CCCC2(Cc3ccccc3CN(C(=O)C(C)C)C2)C1 (stereo unspecified)	11.2µM
CN1C(=O)C2(CCN(C(=O)Nc3ccccc3F)C2)c2ccccc21 (stereo unspecified)	0
Cc1ccc(SC2CCN(Cc3cc4n(n3)CCNC4)CC2)cc1	10µM
CCOC(=O)c1cnc2cc(Cl)c(OC)cc2c1Nc1ccc(Br)cc1C	0
C=Cc1ccc(Cn2c(C(=O)O)c(CNC3CCCCC3)c3ccc(OC)cc32)cc1	11µM
COc1cccc2c1ccn2CCNC(=O)Cn1nc2c(cc1=O)CCCC2	0
Cc1cc(C)c(NC(=O)Cn2cccc2-c2nc(-c3ccc(F)cc3)no2)c(C)c1	0
CCc1ccc(S(=O)(=O)N2CCC(Oc3ncccc3C(=O)N(C)C)C2)cc1 (stereo unspecified)	0
Cc1cnc(C2CC2)n1CCN	0
O=C(NCc1ccccc1)C1COC2(CCN(C(=O)c3ccco3)CC2)N1C(=O)c1ccco1 (stereo unspecified)	0
CN1[C@@H](CCC(=O)NCc2cccnc2)CNC(=O)[C@@H]2[C@H]1CCN2C1CCCCC1	0
CCOC(=O)c1ccc(NC(=O)CC2C(=O)N(c3ccc(C)cc3)C(=O)N2C2CCCCC2)cc1 (stereo unspecified)	0
Cc1nnc(N2CCC(C(=O)NC3CCCCC3)CC2)c2nn(-c3ccccc3)c(C)c12	0
Cc1ccc(C2=Nc3ccccc3N(CC(=O)Nc3cccc(F)c3)C(=O)C2)cc1C	8.9µM
Cc1ccc(CN2CCc3oc(C)c(C(=O)N4CCSCC4)c3C2)cc1	10µM
c1cc(CN2CC(Oc3ccc4c(c3)OCO4)C2)cs1	0
CCN1C[C@@H]2C(C(=O)Nc3cccc(Cl)c3)=NO[C@@H]2C1	0
COCCC(=O)N[C@H]1CC[C@]2(C)CC[C@@H](C(C)C(=O)NC3CC3)[C@H](O)[C@H]2[C@@H]1C (stereo partly specified)	0
COCC1CCN(Cc2cn(-c3ccccc3C)nc2-c2ccc(OC)c(F)c2)CC1	10µM
COc1ccc(-c2nnc(SCC(=O)N3CCC(C)CC3)o2)cc1	0
CN1CCN(C(=O)CCc2ccncc2)CC12CCNCC2	0
CC(Sc1cn(CCNC(=O)c2ccccc2F)c2ccccc12)c1ccccc1 (stereo unspecified)	0
O=C(Nc1ccc2c(N3CCOCC3)ncnc2c1)c1ccccc1C(F)(F)F	0
CC(C)c1noc(-c2cn(C3CCN(C(=O)c4ccc(C(C)(C)C)cc4)C3)nn2)n1 (stereo unspecified)	0
Cc1cccc(-c2nn3c(=O)cc(CN4CCN(S(=O)(=O)c5ccc(Cl)cc5)CC4)nc3s2)c1	8.9µM
SMILES	Pf Dd2 inh
Cc1cc(C(=O)N2CC[C@H]3CC(=O)N(Cc4ccc5c(c4)OCO5)CC[C@H]3C2)no1	0
CCOc1ccccc1CN1CCC2(CCN([S+](=O)([O-])c3cccc(C(F)(F)F)c3)CC2)Oc2ccccc21	8.9µM
Cc1noc(C)c1-c1cc2cc(C(C)C)oc2c(NC(C)C)n1	0
Cc1cccc(OCC(=O)N2CCC(c3n[nH]c(=O)n3Cc3ccc(F)cc3)CC2)c1	11µM
O=C([C@@H]1C[C@H](F)CN1C(=O)c1cccc(C(F)(F)F)c1)N1CCOCC1	0
C[C@@H]1C(=O)O[C@H]2[C@H]1CC[C@@]1(C)Cc3sc(NC(=O)Nc4ccc(Oc5ccccc5)cc4)nc3[C@@H](C)[C@H]21	11.2µM
O=[S+]([O-])(c1ccccc1)N1CC(Oc2ccc3c(c2)OCO3)C1	0
Cc1ccc(C(=O)c2oc3ccccc3c2NC(=O)COc2ccc(Cl)c(C)c2)cc1	0
O=C(Cc1ccccc1Cl)N1CCC[C@H]1c1nc(-c2ccccc2)no1	0
Cc1cc(NC(=O)CN2C(=O)NC(c3ccc(Cl)cc3)C3=C2COC3=O)no1 (stereo unspecified)	0
Cc1ccc(-n2cc(-c3ccccc3)c3c(N4CCC(C)CC4)ncnc32)cc1Cl	0
Cc1ccc(NC(=O)N2CCC(CCNC(=O)Cc3cccc(F)c3)CC2)cc1	0
Cc1ccc(-n2ncc(C(=O)N3CCN(c4ccccn4)CC3)c2C2CCN(C(=O)OC(C)(C)C)CC2)cc1	0
COc1ccc(C(=O)N2CCn3c(nn(-c4ccc(C(F)(F)F)cc4)c3=O)C2)cc1	0
CCC(CC)C(=O)NC[C@@H]1C=C(C)[C@H](Cc2nc3ccc(C)cc3[nH]2)C[C@H]1C(C)C	0
O=C1Nc2cnccc2C2(CCN([S+](=O)([O-])c3cccc(C(F)(F)F)c3)C2)O1 (stereo unspecified)	0
CCOC(=O)CSc1ccc2nnc(CCNS(=O)(=O)c3ccccc3)n2n1	0
COc1ccccc1Cc1nc2ccccc2nc1SCC(=O)NCc1ccccc1Cl	0.89µM
COc1ccc([C@H]2C[C@@H](O)[C@@H](O)[C@@H]2NCc2cnn(C)c2)cc1	0
Cc1ccccc1NS(=O)(=O)c1ccc2[nH]cc(C(=O)NCCc3ccccc3)c(=O)c2c1	11µM
CCCCn1cc(S(=O)(=O)c2ccc(OC)cc2)c(=O)c2cc(F)c(F)cc21	0
O=C(O)C1(Oc2ccc3ccccc3c2)CCN(Cc2ccc(CO)o2)CC1	0
COc1ccc(F)cc1S(=O)(=O)N1CCCC(Cn2c(C3CC3)nc3cccnc32)C1 (stereo unspecified)	0
CCn1cc2nc(SCc3cc(C)ccc3C)n(Cc3ccc(C)cc3)c(=O)c2n1	10µM
O=C(CN1C(=O)CCc2cc(S(=O)(=O)N3CCOCC3)ccc21)NCc1ccc(Cl)cc1	0
SMILES	Pf Dd2 inh
CC(=O)NC1(C)CCN(Cc2ccccc2-c2cccc(C(C)=O)c2)C1 (stereo unspecified)	0
O=C(CCn1nnnc1CN1CCOCC1)N1CCN(c2nc3ccccc3s2)CC1	0
O=C1CC(c2ccccc2)N(C(=O)CNC(=O)C2CC2)CCCCCCN1 (stereo unspecified)	0
Cc1nnsc1C(=O)N[C@H]1CCN2C(=O)N(c3ccc(C(C)C)cc3)C(=O)[C@@H]2C1	0
CN1[C@@H](CCC(=O)N2CCN(c3ccccn3)CC2)CNC(=O)[C@@H]2[C@H]1CCN2Cc1cccs1	0
CC(C)N1CCN(C(=O)CCC2CCN(S(=O)(=O)c3ccccc3)CC2)CC1	0
COC[C@@H]1CN(C(=O)c2ccc(C#N)cc2)C[C@H]1c1nc(C2CC2)no1	0
CCS(=O)(=O)N1CCC2(CC1)CN(C1CCC1)CC2COC (stereo unspecified)	0
Cc1cccc(-n2ncc(C(=O)N3CCOCC3)c2C2CCN(C(=O)OC(C)(C)C)CC2)c1	0
Cc1noc(C)c1C(=O)N1CCN(S(=O)(=O)c2ccc(Cl)nc2)C(=O)C1	0
Cc1cc(C(=O)N2C[C@@H](COCC3CC3)[C@H](c3ccccn3)C2)ccn1	0
CN1C(=O)c2ccccc2CC12CCCN(C(=O)c1ccc(Cl)cc1)C2 (stereo unspecified)	0
CCCNC(=O)CN1C(=O)c2c(c3ccccc3n2C)C1c1ccc(OC)cc1 (stereo unspecified)	0
COc1ccc(CNC(=O)[C@H]2CNC[C@H](C(=O)N3CCCC3)C2)c(F)c1F	0
O=[S+]([O-])(c1cccc(C(F)(F)F)c1)N1CC(Oc2ccc(F)c(F)c2)C1	0
CCCN(CCC)C(=O)[C@H]1CCC[C@H]1NC(=O)c1ccc(OC)nc1	0
COC(=O)CNC(=O)C1CCc2nnc(C3CCN(C(=O)c4ccccc4)CC3)n21 (stereo unspecified)	0
Cn1nc(C(=O)N2CC[C@H]3C(=O)NCCCCCCN(Cc4ccncc4)[C@@H]3C2)c2ccccc21	0
CCOC(=O)c1cc(-c2ccc(C)cc2)n(CCC(=O)NCCc2ccc(C)cc2)c1C	0
CSc1ccc(-c2ccc3c(c2)C(=O)N2CCN(C(=O)CC(C)(C)C)C[C@@H]2C(=O)N3)cc1	5.62µM
